# Bioassay records (PubChem BioAssay)
# Only a selection was taken, and hits are over-represented in it overall.
# TTR transcr act – TTR transcription activators in neuroblastoma reporter cells, primary screen, cell-based, luminescence, SH-SY5Y, TTR promoter Gaussia luciferase | hit rate 1.3% among 92,000 | activation, % at 16.7 µM | 100% = recombinant luciferase protein wells;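 active means activation above the mean of all tested compounds plus 3 SD, cut at about 9.5% in these data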;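 further: cells exposed to compounds for one day before reading; 0% = median of all test compound wells on the plate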
# TTR inh HuH7 – TTR promoter reporter inhibitors in hepatoma cells, counter-screen for TTR transcription activator project, cell-based, luminescence, HuH7 hepatoma. shares compounds with TTR transcr act. HuH7 TTR promoter-Gaussia luciferase reporter. inhibition, % at 16.7 µM. hit rate 4% among 1,100. AID 1117279, 2014;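 active means average inhibition above the solvent-only control wells' mean plus 3 SD, cut at about 15% in these data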;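 further: 0% = cells with DMSO only and 100% = cells with inhibitor control FD; inhibitors lower well luminescence so higher value means more inhibition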
# TTR act confirm – TTR transcription activators, retest, confirmation, cell-based, luminescence, SH-SY5Y, triplicate | shares compounds with TTR transcr act | SHSY5Y TTR promoter Gaussia luciferase; 100% = purified Lucia enzyme wells, no cells | 1,100 tested, under 10 active | AID 1117280, 2014 | activation, % at 16.7 µM;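 active means mean activation above a set limit taken from the earlier primary screen, cut at about 11% in these data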;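 further: 0% = DMSO-treated cells and 100% = recombinant Lucia luciferase without cells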
# The depositor's hits bear a star.
SMILES,TTR transcr act,others
C/C(=N\Nc1nc2ccccc2s1)c1ccc2c(c1)OCO2,11.3*,TTR inh HuH7=11.3;TTR act confirm=0.5
CCCCN1CC[C@@H](C)Oc2cc(Br)ccc2S1(=O)=O,-1.4,
Cc1ccccc1OCCn1c(=S)[nH]c2ccccc21,-1.3,
O=C(OCc1cn(Cc2cccc(F)c2)nn1)N1CCOCC1,5.4,
CCN(CC)C(=O)C1=C(C)N(Cc2ccc(OC)cc2)C(=O)C(CC(=O)NCc2cccs2)C1 (stereo not given),23.2*,TTR inh HuH7=-17.6;TTR act confirm=0.5
Cc1ccc(OCCn2c(CCNC(=O)c3ccc(F)cc3F)nc3ccccc32)cc1,2.4,
COC(=O)[C@]12C[C@H](CC(=O)NCc3ccc(OC)c(OC)c3)C(=O)N(Cc3ccccc3)C1=C[C@H](COCc1ccccc1)O[C@@H]2C,1.7,
CSC1=NCCN1C(=O)Cc1ccc(F)cc1,10.1*,TTR inh HuH7=-1.9;TTR act confirm=-0.8
C[C@H]1[C@@H](OC(=O)NCc2ccc(Cl)c(Cl)c2)CC[C@@]23CCCN2C(=O)CCC[C@@H]13,-1.1,
CCC(C)[C@H](NC(=O)N1CC(=O)Nc2ccccc21)C(=O)N[C@@H](Cc1c[nH]c2ccccc12)C(=O)O (stereo not given in full),11.6*,TTR inh HuH7=-22.4;TTR act confirm=-0.1
O=C(c1ccc(C(F)(F)F)cc1)N1CCC(=O)N([C@H](COCc2ccc(C(F)(F)F)cc2)Cc2ccccc2)CC1,-1.3,
O=C(N1CCC(Cc2ccccc2)CC1)n1ncc(C(O)(c2ccccc2)c2ccccc2)n1,-1.2,
Cn1c(CCc2ccccc2)nnc1SCC(=O)N1CCOCC1,0.7,
Cc1cc(C)c(NC(=O)CSc2cccc[n+]2[O-])c(C)c1,0.6,
CC1CCCN(C(=O)CCc2ccccc2)C1 (stereo not given),1.2,
O=C(NCc1ccccc1)c1ccc(C(=O)NCc2ccccc2)cc1,-1.6,
CCOCCn1c(CN2CCN(c3ccccc3)CC2)nc2c1c(=O)n(C)c(=O)n2C,1.8,
COc1ccc(C)c(NC(=O)[C@@H]2CCCN2S(=O)(=O)c2cccc3cccnc23)c1,-0.2,
CCC[C@H]1[C@@H](NC(=O)c2ccc(N(C)C)cc2)CC[C@@]23CCCN2C(=O)CCC[C@@H]13,-0.1,
CCC[C@H]1[C@@H](OC(=O)N2CCCC2)CC[C@@]23CCCN2C(=O)CCC[C@@H]13,-1.1,
COc1ccc(NC(=O)c2cc(C)cc(C)c2)cc1[N+](=O)[O-],18.6*,TTR inh HuH7=-8.1;TTR act confirm=0.7
COC(=O)COc1ccc(S(=O)(=O)Nc2ccc3c(c2)OCO3)cc1Cl,0.2,
CC(C)N1CCCCC(NC(=O)c2ccc(Br)cc2)C1=O (stereo not given),1.8,
CCC1(C)C2(C#N)C(N)=NC(OC)(OC)C12C#N (stereo not given),15.5*,TTR inh HuH7=-4.5;TTR act confirm=-0.8
O=C(O)c1cccc(C(=O)c2cccc3ccccc23)c1,-0.9,
SMILES,TTR transcr act,others
CC(C)C[C@H](NC1(C(=O)NC2CCCCC2)CCCCC1)C(=O)NCCc1c[nH]c2ccccc12,0.2,
Cn1c(NC(=O)c2ccc(Cl)s2)cc(=O)n(C)c1=O,-0.8,
O=[N+]([O-])c1cccnc1N1CCOCC1,-0.2,
COc1ccc(C2CC(c3ccccc3)=NN2C(=O)CCC(=O)O)cc1 (stereo not given),0.7,
C[C@@H]1CN([C@@H](C)CO)C(=O)c2cc(N(C)C)ccc2O[C@@H](C)CCCCO[C@@H]1CN(C)S(=O)(=O)c1cccs1,14.3*,TTR inh HuH7=-5.6;TTR act confirm=-0.2
CCOC(=O)c1cnc2cc(-c3ccc(Br)cc3)nn2c1C,1.8,
CC(C)COc1ccc(-c2csc(N3CCC(C(N)=O)CC3)n2)cc1,-3.7,
Oc1ccc(CNc2ccc(C(F)(F)F)cc2F)c2cccnc12,0.8,
CCN(CC)C(=O)C1=C(C)N(CCC2=CCCCC2)C(=O)C(CC(=O)NCCc2ccccn2)C1 (stereo not given),23.9*,TTR inh HuH7=-8.8;TTR act confirm=-0.5
CCOC(=O)Cn1nc2sc3ccccc3n2c(=O)c1=O,2.2,
O=C(NCc1nc2ccccc2[nH]1)C1=C[C@H](C2CCCCC2)C[C@H](OCCCCO)O1,3.1,
O=c1[nH][nH]c(=O)c(Cl)c1Cl,11.7*,TTR inh HuH7=-13.6;TTR act confirm=0.1
CNC(=S)N(Cc1ccco1)Cc1cc2cc3c(cc2[nH]c1=O)OCCO3,-2.2,
COC(=O)[C@@]12CCCCC=C1N(CCc1ccc(Cl)cc1)C(=O)[C@H]2CC(=O)NCCc1ccccc1OC,-0.8,
O=C1N(c2ccccc2)CC2CC(c3ccccc3)N3CCCC123 (stereo not given),3.9,
Cc1ccc(CNC(=O)O[C@H]2CC[C@@]34CCCN3C(=O)CCC[C@H]4C2)o1,0.9,
COC(CNC(=O)[C@H](Cc1ccccc1)NC1(C(=O)NC2CCCCC2)CCCC1)OC,-0.2,
